Screening data as filed in PubChem BioAssay.
Only a selection was taken, and hits are over-represented in it overall.
ST2 inh: blocks human ST2 binding to IL-33; Q01638; 2.3% of 78,000 active; inhibition, % for hits at 17 µM; AlphaLISA ST2-Fc/biotin-IL-33 interaction, 1 h; AID 1259354; in the data active = inhibition above about 30%
Target sequence (Q01638 whole entry, looked up): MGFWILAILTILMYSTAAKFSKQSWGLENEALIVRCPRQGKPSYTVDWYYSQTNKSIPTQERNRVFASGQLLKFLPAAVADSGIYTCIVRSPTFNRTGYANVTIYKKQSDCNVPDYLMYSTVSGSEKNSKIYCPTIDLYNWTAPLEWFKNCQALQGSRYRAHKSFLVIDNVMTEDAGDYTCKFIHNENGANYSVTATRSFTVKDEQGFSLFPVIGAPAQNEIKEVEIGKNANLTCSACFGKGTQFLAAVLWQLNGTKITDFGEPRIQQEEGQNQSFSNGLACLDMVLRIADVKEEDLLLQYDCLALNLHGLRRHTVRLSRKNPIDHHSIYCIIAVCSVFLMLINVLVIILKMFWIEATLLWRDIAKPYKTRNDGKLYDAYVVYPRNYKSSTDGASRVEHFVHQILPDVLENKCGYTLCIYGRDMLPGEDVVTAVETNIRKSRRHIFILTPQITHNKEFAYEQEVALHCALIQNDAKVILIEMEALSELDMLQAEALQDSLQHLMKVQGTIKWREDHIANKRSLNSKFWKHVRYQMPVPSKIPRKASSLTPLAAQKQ
A number is an active result; n = inactive; ! = not confirmed by another sample.

SMILES | ST2 inh
CC(C)CNC(=O)NCCc1nc2cccnc2n1Cc1ccccc1 | n
COc1ccc2nc3oc(C(=O)NCCc4ccc(OC)c(OC)c4)cc3cc2c1 | n
OC(CN1CCOCC1)Cn1cnc2c(SCc3ccccc3)ncnc21 (stereo not drawn) | n
CC1=CC(=O)C(C(C)C)=C/C1=N\Oc1c([N+](=O)[O-])cc(Cl)cc1[N+](=O)[O-] | 62%
N#Cc1c(N)n(-c2cccc(F)c2)c2nc3ccccc3nc12 | n
CSc1ccc(C2Nc3ccccc3C(=O)N2c2ccc(C)cc2)cc1 (stereo not drawn) | n
CCOC(=O)COc1cc(C)c(Cl)c(C)c1 | n
CN(C)S(=O)(=O)c1ccc(C(=O)N=c2sc3ccccc3n2C)cc1 | n
O=C1c2ccccc2C(=O)C1c1nc2ccccc2[nH]1 | n
COc1ccccc1N1CCN(Cc2ccc(C(=O)O)cc2)CC1 | n
CCOc1ccc(C2Oc3c(cc(Br)cc3OC)C=C2[N+](=O)[O-])cc1OC (stereo not drawn) | 36%
COc1ccc2nc3oc(C(=O)NCCN4CCOCC4)cc3cc2c1 | n
N#Cc1c(N)sc2c1CCCC2 | 31%
COc1ccc2nc(NC(=O)/C=C/c3ccc([N+](=O)[O-])cc3)sc2c1 | 31%
COCCNC(=O)C[C@@H]1O[C@H](CNS(=O)(=O)c2ccc(Cl)cc2)[C@@H](O)[C@H]1O | n
O=C1NC(=Nc2ccccc2Cl)SC1(CO)CO | n
O=C(C1CCN(S(=O)(=O)c2ccc(Cl)cc2)CC1)N1CCCC(C(F)(F)F)C1 (stereo not drawn) | n
COc1cc(NC(=O)CCCn2nc([N+](=O)[O-])c(Cl)c2C)cc(OC)c1OC | n
NC(=O)NCc1cn(C2CCN(C/C=C/c3ccc(F)cc3)CC2)nn1 | n
CCOc1ccc(NC(=O)c2cccc([N+](=O)[O-])c2)cc1 | n
O=C1CC(c2ccccc2)=Nc2ccccc2N1 | n
COc1cc(-c2cccc3c2CCNC3)cc2cc(C(=O)O)oc12 | n
O=C(c1ccc([N+](=O)[O-])cc1)N(c1ccccn1)c1ccccn1 | n
COc1ccc(CCC(=O)NCc2ccncc2)cc1 | n
COc1cc(-c2ncnn2-c2ccc(Cl)cc2)cc(OC)c1OC | n
SMILES | ST2 inh
CCc1cnc(C)nc1N1CCN(c2ncccc2C)CC1 | n
Cc1ccc(-n2c(SCc3ccc(F)cc3)nc3c(c2=O)SCC3)cc1 | 31.0%!
CCC(C)N(CC#Cc1ccccc1)C(=O)CC1=CCNCC1 (stereo not drawn) | n
Cc1ccc(C2Nc3ccc(C(=O)c4ccccc4)cc3NC3=C2C(=O)CCC3)cc1 (stereo not drawn) | n
CCc1nnc(-c2cn(CC(=O)Nc3ccc(S(N)(=O)=O)cc3)c3ccccc23)o1 | n
O=C1CC2(CCCCC2)Oc2ccc(O)cc21 | n
O=C1C(=O)N(Cc2ccc(F)cc2)c2ccccc21 | n
Cc1nc2c(ccc3nc(NC(=O)c4ccc(OC(C)C)cc4)sc32)s1 | n
Nc1nc2n(n1)C(c1ccco1)CC(c1ccc(F)cc1)N2 (stereo not drawn) | n
CN1CCc2cc(Cl)c(O)cc2[C@@H](c2ccccc2)C1 | n
COc1ccc(NC(=O)c2ccc(-c3ccccc3)cc2)c([N+](=O)[O-])c1 | n
CCCCSc1nc2n(n1)C(c1ccc(Cl)cc1)C(C(=O)OCC)=C(C)N2 (stereo not drawn) | n
CCOc1ccc(-n2c(SCC(=O)Nc3ccc(F)cc3)nc3c(c2=O)SCC3)cc1 | n
COc1ccc(CNC(=O)NCCc2nc3cccnc3n2Cc2ccccc2)cc1 | 63%
Cc1ccc(C(=O)Nc2ccc(N3CCCC3)cc2)cc1Cl | 53%
COc1ccc(S(=O)(=O)CCC(=O)OCC(=O)c2ccccc2)cc1 | n
C=CCOC(=O)NCc1cnn2ccccc12 | 40.0%
Cn1c(=O)c2c(nc3n(-c4ccc5c(c4)OCCO5)c(-c4ccccc4)cn23)n(C)c1=O | n
COc1ccc(C[C@@H]2NC(=O)[C@@H]3C[C@@H](NC(=O)Nc4cccc(SC)c4)CCN3C2=O)cc1 | 33%
CC(C)NC(=O)[C@@H]1C[C@@H](N)CN1Cc1cccn1-c1ccccn1 | n
COc1ccc(NC(=O)CCC2CCCN(Cc3nc4c(s3)CCCC4)C2)c(C)c1 (stereo not drawn) | n
Cc1ccccc1C1=N/C(=C\c2ccco2)C(=O)O1 | 44%
O=C(Nc1ccc(Cl)cc1[N+](=O)[O-])c1cccs1 | 33%
Cc1cccc(CN2CCC(O)(c3ccc4oc(C(=O)N(C)Cc5cscn5)cc4c3)CC2)c1 | n
Cc1ccc(Nc2cc(C)nc(Nc3ccc(NC(=O)c4ccc(C(C)(C)C)cc4)cc3)n2)cc1 | n
SMILES | ST2 inh
Cc1ccc(C2(CN3CCCC(Cn4ccnc4)C3)CCNCC2)nc1 (stereo not drawn) | n
CCOC(=O)C(C)Sc1nc(N2CCOCC2)c2c(c1C#N)CCCC2 (stereo not drawn) | n
O=C(NCC1CC(=O)N(C2CC2)C1)C(=O)c1cccs1 (stereo not drawn) | n
O=C1CC(N2CCN(c3ccc([N+](=O)[O-])cc3)CC2)C(=O)N1c1ccccc1 (stereo not drawn) | n
COc1ccc(-c2noc([C@@H]3C[C@H](NC(=O)NC(C)C)CN3C)n2)cc1 | 42%
CC1=C(C(=O)Nc2ccccn2)C(c2ccccc2C(F)(F)F)C2=C(CC(C)(C)CC2=O)N1 (stereo not drawn) | n
CN(Cc1ccccc1)c1ncnc2sc3c(c12)CCCC3 | n
CCOc1ccc(N=C/C(=C/Nc2ccc(OCC)cc2)c2ccccc2)cc1 | 36%
O=S(=O)(Nc1ccccc1Br)c1ccc(Br)s1 | n
Cc1ccc(N2C(=O)C(N3C(=O)c4ccccc4C3=O)C2c2ccc(N(C)C)cc2)cc1F (stereo not drawn) | 31%!
CC(=O)Nc1cccc(OCc2cc(=O)n3cc(Cl)ccc3n2)c1 | n
CC1=CC(C)(C)N(C(=O)CN2C(=O)c3ccccc3C2=O)c2ccccc21 | n
NCCCNc1ccc(Cl)cc1[N+](=O)[O-] | n
CC(C)(C)c1ccc(C(=O)N2CCN(c3ccc([N+](=O)[O-])c(NCc4ccco4)c3)CC2)cc1 | 31.0%
COc1ccc(-c2nnc([C@H]3CCN(C4CCOCC4)C3)o2)cc1 | n
COc1cccc(C2C(N3C(=O)c4ccccc4C3=O)C(=O)N2c2ccc(C)c(C)c2)c1 (stereo not drawn) | n
C=CCOc1ccccc1CN1CCN(C)C(=O)C1C (stereo not drawn) | n
Cn1c(=O)c2c(nc(N3CCCC3)n2CCSc2nc3ccccc3s2)n(C)c1=O | n
CCOC(=O)Cn1c(=O)n(-c2ccc(F)cc2)c2nc(-c3ccccc3)nc(C(N)=O)c21 | n
Cc1ccccc1C(=O)Nc1cc2cccc([N+](=O)[O-])c2oc1=O | n
Cn1ncc2c(NCCN3CCCC3=O)nc(C(C)(C)C)nc21 | n
O=[N+]([O-])c1ccc(S(=O)(=O)N2CCSC2c2ccccc2Cl)cc1 (stereo not drawn) | n
COc1ccc(N2CCN(C(=O)c3cn(C)c(=O)c4cc(OC)c(OC)cc34)CC2)cc1 | 46.0%
CC1(C)OC(=O)C(=Cc2ccc(I)o2)C(=O)O1 | 93%
c1ccc(CO[C@@H]2[C@@H](OCc3ccccc3)[C@@H]3OC[C@@H](O3)[C@H]2OCc2ccccc2)cc1 | n
SMILES | ST2 inh
O=C1CCCC2=C1C(c1ccc(OCc3ccc([N+](=O)[O-])cc3)cc1)C1=C(CCCC1=O)N2 | n
O=C1Nc2ccccc2NC12CCN(Cc1cc3n(n1)CCNC3)CC2 | n
O=[N+]([O-])C1=Cc2cc(Br)cc(Br)c2OC1c1ccc2c(c1)OCO2 (stereo not drawn) | 60%
O=C(Nc1nc(-c2cccs2)cs1)c1cc2ccccc2oc1=O | n
CN(CCc1cn[nH]c1)c1ncnc2c1CCN(C(=O)C1CC1)C2 | n
Cc1c(NC(=O)C(C)(C)C)cccc1C(=O)NCC1CCCN(C)C1 (stereo not drawn) | n
Cc1nc2cc(-c3ccccc3)nn2c(C)c1CCC(=O)N1CCOCC1 | n
COc1cc(OC)cc(C(=O)N2CCN=C2SCc2ccc(Br)cc2)c1 | n
